About 83,000 compounds went through this panel and 20% of them were active in at least one assay; those are over-represented in the sample as a whole.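 Cell lines were cultured in 96-well plates, exposed to a single compound concentration, and assessed for percent growth 48 hours later.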 Values without a mark were called inactive. Active and inactive are the calls of the source. Rule for the calls: active = growth percent below 10; inactive = the rest.
Assays:
Assay in all cases: NCI-60 one-dose screen, 48 h (100 = growth as untreated, 0 = no growth, -100 = all killed)
Details in all cases: 10 µM unless noted
[1] = tested on: NCI-H23 lung
[2] = tested on: NCI-H226 lung
[3] = tested on: NCI-H322M lung
[4] = tested on: HOP-62 NSCLC
[5] = tested on: NCI-H460 lung
[6] = tested on: HOP-92 NSCLC
[7] = tested on: NCI-H522 lung
[8] = tested on: A549/ATCC NSCLC
[9] = tested on: 786-0 renal
[10] = tested on: COLO 205 colon

Row | Compound | growth [1] | growth [2] | growth [3] | growth [4] | growth [5] | growth [6] | growth [7] | growth [8] | growth [9] | growth [10]
1 | O=C1C=C2C(=CCOC2O)O1 (stereo not given) | 60.4% | 34.4% | 101% | 59.6% | 71.1% | -22.2% (active) | -79.9% (active) | 71.6% | 47.1% | -87.3% (active)
2 | ClCCN(CCCl)c1ccc(OCc2ccccc2)cc1 | 58.7% | 84.6% | 102% | 54.8% | 20.3% | 57.3% | 75.1% | 45.7% | 19% | 75.9%
3 | CC1CCCC(C[N+](C)(C)C)C1=O (stereo not given) | 109% | 95.4% | 77.2% | 106% | 117% | 83.8% | 98.7% | 104% | 112% | 118%
4 | COc1cc(/C=C/[N+](=O)[O-])cc(OC)c1 | -47.3% (active) | -31.2% (active) | 84.6% | 35.9% | 40.6% | 28.9% | -40.1% (active) | 28.6% | -45.3% (active) | -49.4% (active)
5 | COc1ccc(/C=C\c2cc(OC)c(OC)c(OC)c2)cc1OCC(=O)Nc1nc2ccc(C(F)(F)F)cc2s1 | 40.1% | 45.8% | 64.7% | 45.4% | 7.6% (active) | 46.6% | -39.2% (active) | 27.1% | 83.2% | 95.3%
6 | Cn1cc(-c2csc(-c3cn(CCN4CCOCC4)c4ccccc34)n2)c2cccnc21 | 62.6% | 41.4% | 84.8% | 55.3% | 75.3% | 48.6% | 40.6% | 63% | 75.5% | 51.2%
7 | O=C(Nc1ccc(Br)cc1)c1cc(Br)cc(Br)c1O | -14.1% (active) | 10.6% | 13.7% | -4.33% (active) | -25.3% (active) | -30.7% (active) | -3.18% (active) | 6.64% (active) | -12.3% (active) | 102%
8 | C=CC12CCN(CC1)C(C(O)c1ccnc3ccc(OC)cc13)C2 (stereo not given) | 100% | 89.3% | 93.2% | 97.5% | 89% | 75.2% | 89% | 76.1% | 79% | -91.5% (active)
9 | CO[C@H](C(=O)O)[C@@H]1Cc2cc3cc(OC4CC(OC5CC(O)C(O)C(C)O5)C(O)C(C)O4)c(C)c(O)c3c(O)c2C(=O)[C@H]1OC1CC(OC2CC(OC3CC(C)(O)C(O)C(C)O3)C(O)C(C)O2)C(O)C(C)O1 (stereo not given in full) | -0.124% (active) | 0.862% (active) | 21.6% | 20.7% | 11.2% | 24.7% | -3.78% (active) | 13.7% | 10.3% | -12.5% (active)
10 | CC(C)=CCc1c(O)c(C(=O)CC(C)C)c(O)c2c(-c3ccccc3)cc(=O)oc12 | 26.8% | 47.4% | 63.2% | 84.2% | 27.9% | -13.2% (active) | 31.5% | 54.6% | 66.2% | 83.1%
11 | CC(C)=CC1C(C(=O)OCc2cccc(Oc3ccccc3)c2)C1(C)C (stereo not given) | 88.6% | 102% | 96.5% | 110% | 98.6% | 56.8% | 73.5% | 92.4% | 81.3% | 101%
12 | CCCc1cc(O)c2c3c(c(=O)oc2c1)CN(C)CC3 | 54.5% | 38.9% | 42.9% | 28.6% | 11.9% | 81.6% | 18.4% | 29.1% | 55% | 21%
13 | C/C(=C\c1cc(C(F)(F)F)nn1CCNC(=O)OC(C)(C)C)[C@@H]1C[C@@H]2O[C@]2(C)CCC[C@H](C)[C@H](O)[C@@H](C)C(=O)C(C)(C)[C@@H](O)CC(=O)O1 | 59.2% | 77.4% | 72.3% | 78.8% | 30.5% | 66.4% | 63.5% | 54.3% | 67.8% | 30.6%
14 | C[C@@]12CC=C3c4nc(Nc5cccc(O)c5)sc4CC[C@]3(C)[C@H]1CC[C@]1(C)C(=O)CC[C@@H]21 | 63.7% | 94.5% | 72.8% | 27.5% | 43.9% | 64.3% | -56.4% (active) | 55.4% | -0.522% (active) | 34.4%
15 | NC(N)=N/N=C\c1c[nH]c2ccc(Br)cc12 | 86.3% | 69.2% | 87.9% | 83.5% | 102% | 37.9% | 81% | 92.5% | 78.6% | 84.5%
16 | CCOC(=O)N1CC1 | 107% | 104% | 105% | 99.8% | 107% | 53% | 92.4% | 99.9% | 102% | 91.3%
17 | Fc1ccc2c(c1)c(-c1nc(-c3c[nH]c4ncccc34)cs1)cn2CCCCN1CCCCC1 | -75.9% (active) | -7.3% (active) | -47.9% (active) | -89.5% (active) | -80% (active) | -52.8% (active) | -87.2% (active) | -87.7% (active) | -93.7% (active) | -89.6% (active)
18 | CCCCNC(c1ccc(Cl)cc1)C(O)c1ccc(Cl)cc1 (stereo not given) | 38.5% | 65.7% | 51.4% | 40.6% | 7.67% (active) | -5.31% (active) | 35.2% | 63.5% | 50% | -71.4% (active)
19 | Fc1ccc2c(c1)c(-c1nc(-c3c[nH]c4ncccc34)cs1)cn2CCN1CCOCC1 | 60% | 49.2% | 77.2% | 39.3% | 59.8% | 18.8% | 44.5% | 52.1% | 71.6% | 38.4%
20 | CC1(C)CN1P(=O)(N1CC1(C)C)N1CC1(C)C (stereo not given) | 105% | 109% | 111% | 102% | 112% | 103% | 104% | 91% | 109% | 107%
21 | CC[C@H](C)[C@@H]([C@@H](CC(=O)N1CCC[C@H]1[C@H](OC)[C@@H](C)C(=O)N[C@H](C)[C@@H](O)c1ccccc1)OC)N(C)C(=O)[C@@H](NC(=O)[C@@H](NC)C(C)C)C(C)C | 27.9% | 66.9% | 50.8% | 25.8% | 9.17% (active) | 11.5% | -36.1% (active) | 21.4% | 21.2% | -72.1% (active)
22 | CCOC(=O)C(Cc1ccc(N(CCCl)CCCl)cc1)NC(=O)C(CC(C)C)NC(C)=O (stereo not given) | 17.1% | 50% | 97.1% | 41% | 1.65% (active) | 24.6% | -73.1% (active) | 49.4% | 9.46% (active) | -29.3% (active)
23 | Cc1cccc(N2CCN(C(C)C#N)CC2)c1 (stereo not given) | 97.6% | 96.6% | 93.8% | 107% | 109% | 91.4% | 88.9% | 107% | 90.3% | 105%
24 | C/C1=C/C(=O)O[C@@H]2C[C@@H](CC[C@H](C)/C=C\C=C\CC1)O[C@@](O)([C@@H]1CSC(=O)N1CO)C2 | 13.9% | 46.1% | 41.7% | -25.7% (active) | 26.9% | -82.5% (active) | -52.3% (active) | 20.3% | 6.79% (active) | -55.5% (active)
25 | Nc1nnnc2nc[nH]c12 | 31% | -54.1% (active) | 28.1% | -11.4% (active) | 20.6% | 1.91% (active) | 14.6% | 34.4% | 0.102% (active) | 6.07% (active)
26 | COC(=O)C1OC(Oc2ccc(N(CCCl)CCCl)cc2)C(OC(C)=O)C(OC(C)=O)C1OC(C)=O (stereo not given) | 92.9% | 96.7% | 108% | 94.4% | 29.3% | 78% | 67.9% | 75.9% | 75% | 95.3%

From PubChem BioAssay (NCI)
